Screening results deposited in PubChem by several laboratories.
Most compounds without a hit are left out; they make up all but 4.5% or so of the library.
tim10-1 inh: growth inhibitors of tim10-1 mutant yeast | S. cerevisiae tim10-1 ts strain growth, BacTiter-Glo, 24 h | 330,000 tested, 2.2% active | inhibition, % at 20 µM | AID 463190;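 active = inhibition of at least 40%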;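 also: mutant grown at 25 °C; 0% = DMSO wells with yeast and 100% = wells holding no yeast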
PfHsp90 yeast 2: growth inhibition of yeast expressing Plasmodium Hsp90. S. cerevisiae expressing PfHsp90, BacTiter-Glo ATP, 48 h; yeast lacking PDR1 and PDR3 efflux regulators. inhibition, % at 9.4 µM. 310,000 tested, 0.32% active;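 active = every replicate shows inhibition above about 80%, whatever the replicate mean, limit read from the data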;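 also: 0% = DMSO neutral controls and 100% = 20 µM radicicol positive controls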
SKKanGAS inh: SKKanGAS growth inhibition; 300,000 tested, 1.3% active; inhibition, % at 7.5 µM; S. pyogenes SKKanGAS, kanamycin growth, BacTiter-Glo, 6 h;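 active = mean replicate score, as percent of positive control median, at least 50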;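 also: strain carries kanamycin resistance gene driven by streptokinase promoter and grows in 40 µg/ml kanamycin; loss of luminescence reflects streptokinase promoter inhibition or plain growth inhibition; 0% = median of DMSO wells and 100% = positive control at its reference dose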
tim23-1 inh: tim23-1 yeast growth inhibition. S. cerevisiae tim23-1 growth, BacTiter-Glo luminescence, 24 h. inhibition, % at 20 µM. 330,000 tested, 1.3% active. AID 463212;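 active = growth inhibition of the mutant yeast at or above 50%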;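 also: temperature-sensitive mutant grown at 25 °C; plate controls were DMSO-treated mutant yeast for no effect and medium wells lacking yeast for full effect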
TIM10 inh: inhibits growth of TIM10 yeast strain; S. cerevisiae TIM10 strain growth, BacTiter-Glo luminescence, 24 h; inhibition, % at 10 µM; 330,000 tested, 1.4% active; AID 463195;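 active = inhibition of 40% or more at the single tested concentration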;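 also: wild-type TIM10 isogenic control strain grown at permissive 25 °C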
NALP3 yeast inh: inhibitors of NALP3 inflammasome in yeast. inhibition, % at 10 µM. Yeast reconstituted NLRP3/ASC/caspase-1, beta-gal luminescence, 24 h. 330,000 tested, 0.39% active. AID 2825;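 active = inhibition of 50% or more; inactive = inhibition below 50%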;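 also: plate controls were induced DMSO wells for no effect and uninduced yeast grown without galactose for full effect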
tim10-1 conf: tim10-1 yeast growth inhibition, confirmed. 7,400 tested, 56% active. shares compounds with tim10-1 inh. S. cerevisiae tim10-1 ts strain growth, BacTiter-Glo, 24 h. inhibition, % at 20 µM;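 active = inhibition of yeast growth at or above a set limit in either of two repeat tests at 20 µM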;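 also: tim10-1 mutant grown at permissive 25 °C to find synthetic lethal compounds; 0% = DMSO yeast wells and 100% = medium wells without yeast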
TIM10 conf: confirmation of TIM10 yeast growth inhibitors; shares compounds with TIM10 inh; S. cerevisiae tim10 strain growth, BacTiter-Glo luminescence, 24 h; inhibition, % at 10 µM; 4,600 tested, 63% active;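 active = inhibition of yeast growth at or above a set limit in either of two replicates at 10 µM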;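 also: this counterscreen used the strain with wild-type TIM10; 0% = yeast with DMSO and 100% = medium wells lacking yeast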
Starred values were filed as active, the others as inactive.

Screening CCOC(=O)C1Nc2c(F)cc(C)cc2C2c3ccccc3CC12 (centres undefined) returned tim10-1 inh 48.8*, PfHsp90 yeast 2 -16.4, SKKanGAS inh 27.6, tim23-1 inh 46.6, TIM10 inh 46.4*, NALP3 yeast inh 49.4, tim10-1 conf 55.3* and TIM10 conf 58.8*.
`CCOC(=O)C1=C(C)N(C[C@@H]2CC[C@@H](Cc3ccc(-c4ccccc4)cc3)O2)C(=O)NC1c1cccc([N+](=O)[O-])c1` (some centres undefined) gave tim10-1 inh 17.8, PfHsp90 yeast 2 0.9, tim23-1 inh 25.0 and TIM10 inh 3.1.
For S=C(NCCCc1ccccc1)Nc1ccccc1Cl the results were tim10-1 inh 49.4*, PfHsp90 yeast 2 16.5, SKKanGAS inh -11.6, tim23-1 inh 29.5, TIM10 inh 52.3*, NALP3 yeast inh 10.7, tim10-1 conf 38.2* and TIM10 conf 40.7*.
For O=C(CSCc1ccc(Br)cc1)N=Nc1c(O)[nH]c2ccccc12 the results were tim10-1 inh 44.9*, PfHsp90 yeast 2 -1.6, SKKanGAS inh 3.1, tim23-1 inh 45.3, TIM10 inh 43.0*, NALP3 yeast inh 10.1, tim10-1 conf 40.1* and TIM10 conf 33.5*.
Cc1cc(Br)ccc1NC(=O)CN1C(=O)C2C3CC(c4ccccc4)C(C3)C2C1=O (centres undefined) was read as tim10-1 inh 40.6*, PfHsp90 yeast 2 -4.3, SKKanGAS inh 7.8, tim23-1 inh 32.1, TIM10 inh 55.7*, NALP3 yeast inh 9.4, tim10-1 conf 33.9* and TIM10 conf 32.3*.
For CC1CCC(NC(=O)C2CC(=O)N(c3ccc(Cl)cc3)C2)CC1 (centres undefined) the results were tim10-1 inh -3.0, PfHsp90 yeast 2 -6.9, SKKanGAS inh 1.9, tim23-1 inh -5.8, TIM10 inh -2.6 and NALP3 yeast inh 11.2.
Screening O=C(/C=C/c1ccccc1[N+](=O)[O-])c1ccc(F)cc1 returned tim10-1 inh 47.2*, PfHsp90 yeast 2 2.5, SKKanGAS inh -2.0, tim23-1 inh 44.6, TIM10 inh 42.6*, NALP3 yeast inh 0.3, tim10-1 conf 43.9* and TIM10 conf 26.3.
For COc1ccc(C(c2c(N)[nH]c(=S)[nH]c2=O)c2c(N)[nH]c(=S)[nH]c2=O)cc1 the results were tim10-1 inh -2.0, PfHsp90 yeast 2 -12.1, SKKanGAS inh -3.0, tim23-1 inh 12.5, TIM10 inh 3.9 and NALP3 yeast inh 16.8.
Screening Cc1cccc(CN2CCC(N3CC(C)OC(C)C3)CC2)c1 (centres undefined) returned tim10-1 inh -0.8, PfHsp90 yeast 2 -8.6, SKKanGAS inh -0.5, tim23-1 inh 1.9, TIM10 inh -19.8 and NALP3 yeast inh 20.3.
Screening N/C(=N\OC(=O)Cc1ccc(-c2ccccc2)cc1)c1ccccn1 returned tim10-1 inh 53.7*, PfHsp90 yeast 2 -0.9, SKKanGAS inh 6.3, tim23-1 inh 30.4, TIM10 inh 52.5*, NALP3 yeast inh 18.3, tim10-1 conf 50.0* and TIM10 conf 28.1.
For C#CCn1c(S(=O)(=O)Cc2ccc(OC)cc2)nc(-c2ccccc2)c1-c1ccccc1 the results were tim10-1 inh 47.3*, SKKanGAS inh 8.5, tim23-1 inh 48.4, TIM10 inh 44.6*, NALP3 yeast inh -14.0, tim10-1 conf 41.3* and TIM10 conf 24.1.
For COc1ccc(NC(=O)CNc2ccccc2N2CCCC2=O)cc1S(=O)(=O)N1CCOCC1 the results were tim10-1 inh -7.6, PfHsp90 yeast 2 -2.0, tim23-1 inh -6.6, TIM10 inh 6.8 and NALP3 yeast inh 13.0.
Screening COc1ccc(C(=O)Nc2ccc3c(c2)nc(CCNC(C)=O)n3C)cc1 returned tim10-1 inh -1.6, PfHsp90 yeast 2 -24.9, SKKanGAS inh -3.5, tim23-1 inh -5.1, TIM10 inh 1.5 and NALP3 yeast inh 11.3.
For O=c1c2c(nc(NCCO)n1CC1CCCCC1)-c1ccccc1CC21CCCC1 the results were tim10-1 inh 54.7*, PfHsp90 yeast 2 4.0, SKKanGAS inh 86.5*, tim23-1 inh 43.5, TIM10 inh 52.2*, NALP3 yeast inh 13.0, tim10-1 conf 37.5* and TIM10 conf -34.6.
For CCOc1cc(C=NN2CCCCCC2)ccc1O the results were PfHsp90 yeast 2 -16.3.
COc1ccc(-c2cn[nH]c2-c2ccc(OCc3ccc([N+](=O)[O-])cc3)cc2O)cc1 was read as tim10-1 inh 46.9*, PfHsp90 yeast 2 -14.3, SKKanGAS inh 16.0, tim23-1 inh 27.7, TIM10 inh 41.7*, NALP3 yeast inh 16.3, tim10-1 conf 12.3 and TIM10 conf -5.6.
Screening Fc1ccc(N2CCN(c3nc(CN4CCOCC4)nc4scc(-c5ccccc5)c34)CC2)cc1 returned tim10-1 inh 54.8*, PfHsp90 yeast 2 -9.2, SKKanGAS inh -3.1, tim23-1 inh 48.6, TIM10 inh 40.5*, NALP3 yeast inh -4.9, tim10-1 conf 33.8* and TIM10 conf 33.9*.
`COc1ccc(Cl)cc1NC(=O)C/C(C)=N/NC(=O)C(=O)NCc1ccccc1` gave tim10-1 inh 30.6, PfHsp90 yeast 2 9.3, SKKanGAS inh 3.8, tim23-1 inh 26.6, TIM10 inh 5.9 and NALP3 yeast inh 12.4.
Screening COCCC1CCCCN1C(=O)c1cccc(OC2CCN(C3CCCC3)CC2)c1 (centres undefined) returned tim10-1 inh 21.5, PfHsp90 yeast 2 -2.4, SKKanGAS inh -0.7, tim23-1 inh 5.4, TIM10 inh -9.0 and NALP3 yeast inh -0.8.
Screening Clc1ccc(-c2csc(=Nc3cccnc3)n2CCCn2ccnc2)cc1Cl returned tim10-1 inh 27.1, PfHsp90 yeast 2 -9.3, SKKanGAS inh -3.0, tim23-1 inh 20.3, TIM10 inh 31.7 and NALP3 yeast inh 15.4.
`CCC1CCCCN1S(=O)(=O)c1ccc(C(=O)N(CCCN(C)C)c2nc3cc4c(cc3s2)OCO4)cc1` (centres undefined) gave tim10-1 inh 46.4*, PfHsp90 yeast 2 -8.6, SKKanGAS inh 0.6, tim23-1 inh 34.5, TIM10 inh 49.6*, NALP3 yeast inh 9.9, tim10-1 conf 34.0* and TIM10 conf 32.7*.
`O=C(/C=C/c1ccc(OCCCF)cc1)N1CCOCC1` gave tim10-1 inh -0.5, PfHsp90 yeast 2 52.8, SKKanGAS inh -7.6, tim23-1 inh 2.1, TIM10 inh 7.7 and NALP3 yeast inh 9.2.
Screening COc1ccccc1Cn1c(=O)c2ccccc2n2c(Sc3ncnc4sccc34)nnc12 returned tim10-1 inh 43.3*, PfHsp90 yeast 2 -0.1, SKKanGAS inh 5.1, tim23-1 inh 45.1, TIM10 inh 44.9*, NALP3 yeast inh -7.0, tim10-1 conf 34.5* and TIM10 conf 29.9.
For CCOC(=O)C1CCN(S(=O)(=O)c2cccc(-c3cn4cccc(C)c4n3)c2)CC1 the results were tim10-1 inh 54.9*, PfHsp90 yeast 2 -7.3, tim23-1 inh 39.1, TIM10 inh 49.9*, NALP3 yeast inh -5.2, tim10-1 conf 21.2 and TIM10 conf -29.2.
